# Assay outcomes as filed in PubChem.
# ADAM17 inh: inhibitors of human ADAM17; P78536; hit rate 0.83% among 370,000; AID 720648; recombinant ADAM17, EDANS/DABCYL FRET peptide cleavage; inhibition, % at 6.95 µM;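 active = inhibition above the mean of compounds lying between control limits plus 3 SD, set per campaign, cut at about 8.5% in these data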;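 also: 0% = DMSO-only wells as the low control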
# Target sequence (P78536 215-824 limits assumed): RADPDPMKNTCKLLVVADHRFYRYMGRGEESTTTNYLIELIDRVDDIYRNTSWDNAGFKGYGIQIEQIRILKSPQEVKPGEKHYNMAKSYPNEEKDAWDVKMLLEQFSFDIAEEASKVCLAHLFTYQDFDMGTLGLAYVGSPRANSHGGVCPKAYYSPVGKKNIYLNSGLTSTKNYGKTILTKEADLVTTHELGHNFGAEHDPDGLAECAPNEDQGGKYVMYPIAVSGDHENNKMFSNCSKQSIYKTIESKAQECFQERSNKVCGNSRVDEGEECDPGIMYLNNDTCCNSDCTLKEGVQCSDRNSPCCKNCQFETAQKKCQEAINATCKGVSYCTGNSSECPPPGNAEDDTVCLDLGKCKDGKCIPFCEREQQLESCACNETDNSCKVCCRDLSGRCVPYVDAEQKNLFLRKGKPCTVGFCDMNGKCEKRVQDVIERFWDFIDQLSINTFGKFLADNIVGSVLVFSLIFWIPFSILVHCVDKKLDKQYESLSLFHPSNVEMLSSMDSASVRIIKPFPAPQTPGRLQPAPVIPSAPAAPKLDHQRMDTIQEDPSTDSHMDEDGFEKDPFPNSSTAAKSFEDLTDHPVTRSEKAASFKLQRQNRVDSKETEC
# PLC-beta3 inh: blocks human PLC-beta3 enzyme activity; inhibition, % at 12.2 µM; Q01970; hit rate 0.18% among 370,000; Purified PLC-beta3, fluorogenic substrate, fluorescence; in the data active = inhibition above about 11%;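 also: 0% = median of compound wells on plate and 100% = full blocker control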
# PLCg1 inh: inhibitors of human phospholipase C gamma1 | P19174 | purified PLC-gamma1, fluorogenic substrate, fluorescence | inhibition, % at 12.2 µM | hit rate 0.84% among 370,000 | AID 720700; in the data active = inhibition above about 9.5%
# KLK7 zymogen act: activators of human kallikrein-7 zymogen; purified proKLK7, EDANS-DABCYL substrate fluorescence; 100% is mature enzyme control, 0% vehicle; P49862; AID 652039; hit rate 0.9% among 370,000; activation, % at 7 µM;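 active = activation above the mean of all tested compounds plus 3 SD, computed per campaign excluding outliers beyond control limits, cut at about 13% in these data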
# ADAM10 inh: inhibits human ADAM10. O14672. recombinant ADAM10, EDANS/DABCYL FRET peptide cleavage, 3 h. inhibition, % at 7 µM. hit rate 0.62% among 370,000. AID 720582;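 active = inhibition above a per-campaign cutoff equal to the mean of compounds falling between control-based bounds plus 3 SD, cut at about 20% in these data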;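 also: 0% = DMSO wells while the 100% control is not disclosed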
# sPLA2-III inh: Blocks human group III sPLA2 activity; Q9NZ20; QFRET BODIPY PC-A2 liposome hydrolysis, fluorescence; inhibition, % at 12.2 µM; hit rate 0.56% among 370,000;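 active = inhibition above mean plus 3 SD of compounds lying within the high and low control bounds, cut at about 19% in these data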;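 also: 0% = median of test compound wells and 100% = no enzyme DMSO wells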
# ADAM10 counter: counter-screen for ADAM17 exosite inhibitors: inhibitors of human ADAM10. shares compounds with ADAM17 inh. recombinant ADAM10, EDANS/DABCYL FRET peptide cleavage, 3 h. inhibition, % at 6.95 µM. hit rate 47% among 2,900;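 active = mean inhibition over the triplicate runs exceeds the activity threshold set in the earlier primary screen, cut at about 20% in these data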;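 also: 0% = DMSO wells and 100% = marimastat wells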
# ADAM17 confirm: confirmation of inhibitors of human ADAM17; inhibition, % at 6.95 µM; AID 743257; shares compounds with ADAM17 inh; hit rate 65% among 2,900; recombinant ADAM17, EDANS/DABCYL QFRET peptide cleavage;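 active = mean inhibition across replicates above the hit cutoff set in the primary screen, cut at about 8.5% in these data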;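 also: 0% = DMSO wells and 100% = marimastat wells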
# * = called active by the depositor; i = inactive; . = not tested or not shown; ! = not confirmed by another sample. Shown are actives, neighbours in structure and some others; about 3.4% of the full set was active somewhere.
SMILES,ADAM17 inh,PLC-beta3 inh,PLCg1 inh,KLK7 zymogen act,ADAM10 inh,sPLA2-III inh,ADAM10 counter,ADAM17 confirm
Cc1onc(-c2c(Cl)cccc2Cl)c1/C(N)=N/OC(=O)C1CC1,1,-1,2,1,2,-3,.,.
CN(C(=O)CCN1CCCO1)C1CCCN(Cc2ccccc2F)C1 (stereo unspecified),9.0*,0,7,0,-2,4,15,7
CC(C)Cn1c(=O)cc(N2CCN(c3cccc(C(F)(F)F)c3)CC2)[nH]c1=O,0,1,0,.,-2,3,.,.
COc1ccc(N2CCN(C(=O)C3CCN(S(=O)(=O)c4c(C)noc4/C=C/N(C)C)CC3)CC2)cc1,10*,-8,7,0,18,5,0,1
Cn1c(Cn2c3ccccc3c3ccccc32)n[nH]c1=S,10*,0,3,0,17,7,12,7
O=C(NCCc1c[nH]c2ccccc12)OCc1cn(Cc2ccc(C(F)(F)F)cc2)nn1,3,-2,-2,0,8,-91,.,.
CCc1ccc(S(=O)(=O)Nc2ccc(-c3nc4cccnc4s3)cc2)s1,i,i,i,-33,i,-56,.,.
Cc1ccc2cc(C#N)c(SCC(=O)N3CCCc4ccccc43)nc2c1,4,1,1,0,9,3,.,.
COc1ccc(S[C@]2(C(=O)N(C)C)CC(=O)N(C(=O)CCc3ccccc3)[C@@H]2c2ccc(OC)cc2)cc1,10*,1,5,0,9,0,14,9.8*
CC(C)=CCc1c(O)ccc(C(=O)Cc2ccccc2)c1O,10*,-8,1,-1,18,-34,24*,13*
Cc1cccnc1NC(=O)c1ccc(Br)o1,8.6*,5,6,0,-2,8,-4,0
C[C@@H]1CN([C@H](C)CO)C(=O)CCCn2nncc2CO[C@H]1CN(C)C(=O)Nc1ccc2c(c1)OCCO2,1,2,0,0,4,6,.,.
Cc1ccc(CNC(=O)Cn2ccc3cc(S(=O)(=O)N4CCCCCC4)ccc32)cc1,8.8*,-2,3,0,3,-2,-3,7
CCC(C)c1ccccc1NC(=O)COC(=O)c1ccc2[nH]c3c(c2c1)CCCC3 (stereo unspecified),11*,-39,-32,2,2,-66,-1,6
CS(=O)(=O)N(CC(=O)Nc1ccc(S(=O)(=O)N2CCCC2)cc1)c1cccc(F)c1,1,-2,5,1,6,-22,.,.
COc1ccccc1CCn1cnc(-c2ccccc2)c1CC(C)C,8.7*,7,8,0,11,15,18,9.1*
COC(=O)[C@H](Cc1ccccc1)N[C@H](c1ccc(OC)cc1)[C@@H](O)Cc1ccccc1,0,5,1,0,-1,-9,.,.
O=C(NC1CCCCC1)c1cc2ccccc2cc1O,-4,-103,-62,-9,-8,-30,.,.
Cc1ccccc1OCCCSc1nc2ccccc2[nH]1,8.8*,3,1,0,19,-19,15,10*
CCSc1ccc([C@@H]2[C@H]3C(=O)N(C)C(=O)[C@H]3[C@]3(C(=O)OC)CCCCN23)cc1OC,11*,3,3,0,3,-9,26*,13*
Cc1cc(C)nc(NCC(O)CNc2ccccc2C)n1 (stereo unspecified),-3,7,-1,0,3,10,.,.
CC1CCCN(S(=O)(=O)c2ccc(NC(=O)Cn3nnc(-c4ccccc4F)n3)cc2)C1 (stereo unspecified),10*,4,0,0,17,-63,16,11*
COc1ccc(NC(=O)CN(C)C(=O)c2cn(-c3ccccc3)nc2-c2ccc(F)cc2)cc1,7,-1,-1,0,7,-26,.,.
CCc1cc(=O)oc2c3c(cc(OCC(=O)NCCCn4ccnc4)c12)OC(C)(C)CC3,i,i,i,8,i,-5,.,.
CC(C)=CCC/C(C)=C/CN1C(=O)N(c2ccc(F)cc2)[C@H]2C[C@@H](c3ccccc3)[C@@H](C)[C@@H](C(=O)N3CCOCC3)C[C@H]21,0,-1,-1,0,-5,1,.,.
SMILES,ADAM17 inh,PLC-beta3 inh,PLCg1 inh,KLK7 zymogen act,ADAM10 inh,sPLA2-III inh,ADAM10 counter,ADAM17 confirm
Cc1cc(Cn2nnc3ccccc32)c(O)c(C(C)(C)C)c1,2,-1,2,0,5,1,.,.
COc1ccc(NC(=O)CS(=O)c2ccc(Br)cc2)cc1 (stereo unspecified),-3,-5,0,0,-12,3,.,.
CC(C)(C)NC(=O)CSc1nc(-c2ccc(F)cc2)cs1,9.1*,-5,9,0,3,5,3,0
Cc1ccc2c(c1)[C@H]1[C@H](CO2)[C@H](c2ccccc2)[C@]2(C)C(=O)N(Cc3ccc(Cl)cc3)CC(=O)N12,12*,1,-4,0,15,-2,10,12*
COC(=O)CCN(Cc1cccc(OC)c1OC)S(=O)(=O)c1ccccc1Br,0,0,3,1,4,-2,.,.
CC(C)CNS(=O)(=O)c1ccc(CCC(=O)Nc2cc(Cl)ccc2Oc2ccccc2)cc1,9.7*,-5,3,-5,19,-22,39*,21*
Cc1cc(C)n(Cc2ccc(C(=O)NCc3ccco3)o2)n1,9.4*,3,4,0,0,-1,-8,-2
Cc1ccc(NC(=O)C(OC(=O)c2cc(C)oc2C)c2ccccc2)cc1 (stereo unspecified),11*,3,-1,0,14,-31,16,12*
Cc1noc(C)c1NC(=O)N(C)C[C@@H]1Oc2c(NC(=O)c3ccncc3)cccc2C(=O)N([C@H](C)CO)C[C@@H]1C,0,3,1,0,-6,7,.,.
COc1cc(NC(=O)c2cc(C)on2)cc(C(=O)Nc2cccc(C(F)(F)F)c2)c1,12*!,-1,1,0,16,-35,34*,16*
